Screens: PubChem, National Center for Advancing Translational Sciences (NCATS)
A selection: hits, their analogues and other compounds. The true share with any hit is near 8.6%.
MARV entry inh: qHTS for Inhibitors of binding or entry into cells for Marburg Virus; Marburg virus pseudotype entry/binding inhibition, cell-based; Potency, µM (series often up to 49.2 µM), hits mostly inhibitors; 18,000 compounds, 6.5% hits
LASV entry inh: qHTS for Inhibitors of binding or entry into cells for Lassa Virus; Lassa virus pseudotyped entry inhibition, cell-based qHTS; Potency, µM (series often up to 49.2 µM), actives largely listed as inhibitors; 18,000 compounds, 4.1% hits
Of the large screens only hits and unclear results are named; the others gave an inactive call; ! = not active in a repeat. The call rests on the fitted dose curve; tested in HEK293 cells.

CN(C)c1cccc(CN2CCN(c3ccccc3)CC2)c1	none
Cc1nc2cc(NC(=O)C3CC34CCN(Cc3ccc(O)c(Cl)c3)CC4)ccc2s1 (centres undefined)	MARV entry inh inconclusive
CCCCCCCCCC(=O)O	none
CCCCN(CCCC)Cc1cc(=O)oc2cc(C)cc(C)c12	none
Cc1ccc(C#C[C@@H]2C=C[C@H](Oc3ccc4c(c3)OCO4)[C@@H](CO)O2)c(C)c1	none
O=S1(=O)CC(N2CCC(Cc3ccccc3)CC2)CN1Cc1ccc(F)cc1 (centres undefined)	none
COc1cc(/C=C/C(=O)N2CCN(CC(=O)N3CCCC3)CC2)cc(OC)c1OC	none
CN1CCc2cc3c(cc2[C@@H]1[C@@H]1OC(=O)c2c1ccc1c2OCO1)OCO3	none
CN1C2CCC1CC(OC(c1ccc(F)cc1)c1ccc(F)cc1)C2 (centres undefined)	MARV entry inh 5.6µM, LASV entry inh inconclusive
C[C@@]12CC[C@@H]3c4ccc(O)cc4C[C@H](CCCCCCCCCS(=O)CCCC(F)(F)C(F)(F)F)[C@H]3[C@@H]1CC[C@@H]2O (some centres undefined)	LASV entry inh inconclusive
Cc1cc(C)nc(-c2cccc3c2OC(CNC(=O)C2CCOC2)C3)n1 (centres undefined)	none
CC(Oc1cc(-n2cnc3ccc(OCC4CCN(C)CC4)cc32)sc1C(N)=O)c1ccccc1C(F)(F)F (centres undefined)	MARV entry inh 1.4µM (no result: LASV entry inh)
O[C@@H](c1cc(C(F)(F)F)nc2c(C(F)(F)F)cccc12)[C@H]1CCCCN1	MARV entry inh 10µM, LASV entry inh 28µM
CCCCCCCCCCCCCCCCOP(=O)([O-])OCC[N+](C)(C)C	none
NCCCNCCCCNCCCNC(=O)Cc1ccc(O)cc1	LASV entry inh inconclusive
COC(=O)CC1C(C)(C)C(OC(C)=O)C2[C@H](OC(C)=O)[C@]34O[C@]2(O)[C@]1(C)C3CC[C@]1(C)C4=CC(=O)OC1c1ccoc1 (some centres undefined)	MARV entry inh 7.9µM, LASV entry inh inconclusive
CN1C2CC(OC(=O)C(CO)c3ccccc3)CC1C(O)C2 (centres undefined)	none
[N-]=[N+]=CC(=O)OC[C@H](N)C(=O)O	none
C[C@]12CC[C@@H]3c4ccc(O)cc4C[C@@H](CCCCCCCCCS(=O)CCCC(F)(F)C(F)(F)F)[C@H]3[C@@H]1CC[C@@H]2O (some centres undefined)	LASV entry inh 6.3µM
CC(C)N=C(N)/N=C(\N)Nc1ccc(Cl)cc1	none
O=c1c(O)c(-c2cc(O)c(O)c(O)c2)oc2cc(O)cc(O)c12	MARV entry inh 11.2µM
CN(C)C1CCN(CCCOc2ccc(-c3ccc(C#N)cc3)cc2)C1 (centres undefined)	MARV entry inh 11.2µM, LASV entry inh inconclusive
CCOC(=O)[C@@H](C)N1[C@H](C)[C@H](c2ccccc2)Oc2cc(Br)ccc2S1(=O)=O	MARV entry inh inconclusive, LASV entry inh 14µM
C[C@@H](C(=O)O)c1ccc(-c2ccccc2)c(F)c1	none
CCN1C[C@]2(COC(=O)c3ccccc3N3C(=O)CC(C)C3=O)CC[C@H](OC)[C@@]34C5C[C@@H]6[C@@H](OC)C[C@@](O)(C5[C@H]6OC)[C@](O)([C@@H](OC)C23)[C@@H]14 (some centres undefined)	none
O=C(OCC(F)(F)F)[C@H](O)[C@@H](O)C(=O)OCC(F)(F)F	none
C=CC1=C(C)C2=Cc3c(C=C)c(C)c4[n]3[Sn+2][n]3c(c(C)c(CCC(=O)O)c3=CC3=NC(=C4)C(C)=C3CCC(=O)O)=CC1=N2	none
COCOc1cc(OC)ccc1C(=O)/C=C/c1ccc2c(c1)OCO2	MARV entry inh inconclusive
COC(=O)CCCC1=CC2=C(c3ccccc3)C(=O)C(C)(OC(=O)C3CCCC3)C(=O)C2=CO1 (centres undefined)	none
CC[C@@H](C(=O)O)[C@@H]1O[C@@H]([C@@H](C)[C@H](O)[C@H](C)C(=O)[C@H](CC)[C@H]2O[C@]3(C=C[C@@H](O)[C@]4(CC[C@@](C)([C@H]5CC[C@](O)(CC)[C@H](C)O5)O4)O3)[C@H](C)C[C@@H]2C)[C@@H](C)C[C@@H]1C	MARV entry inh 6.31µM, LASV entry inh 1µM
NCCCCCCNS(=O)(=O)c1ccc2c(Cl)cccc2c1	MARV entry inh 12.6µM, LASV entry inh 28.2µM
COC(=O)CC1C(C)(C)C(O)C2CC3=C4CC(O)OC(c5ccoc5)[C@]4(C)CCC3[C@@]1(C)C2=O (some centres undefined)	none
C=C(C)C1CCC(C)=CC1c1c(OC)cc(C)cc1OC (centres undefined)	none
CC[C@H](C)[C@@H](C(=O)OC)N1Cc2ccccc2Oc2cc(Br)ccc2S1(=O)=O	none
Clc1ccc2ncnc(NCc3ccc4c(c3)OCO4)c2c1	none
CCCCCC(=O)N1C[C@H](n2cc(C3CC3)nn2)[C@@H](O)C[C@H]1c1ccccc1	none
NC[C@H]1O[C@H](O[C@H]2[C@H](O)[C@@H](O[C@H]3O[C@H](CO)[C@@H](O)[C@H](N)[C@H]3O)[C@H](N)C[C@@H]2N)[C@H](O)[C@@H](O)[C@@H]1O	none
O=C(O)CN(CCOCCOCCN(CC(=O)O)CC(=O)O)CC(=O)O	none
CC(C)C[C@@H](CO)NS(=O)(=O)c1cc(Cl)ccc1F	none
O=C(NCC1(N2CCCCC2)CCCCC1)c1ccc(-n2cc(NC(=O)c3cccnc3)cn2)cc1	MARV entry inh 3.98µM
CC1=CC[C@@H](COc2ccccc2)O[C@@]2(C1)C(=O)N(CC1CC1)c1ccccc12	none
CN1C(=O)C[C@H](C(=O)O)[C@@H]1c1cccnc1	none
COc1ccc(C(=O)c2c(C)n(CCN3CCOCC3)c3ccccc23)cc1	none
COc1cccc(C(=O)N(Cc2cc3ccc(C)cc3nc2N(C)C)C2CC2)c1OC	MARV entry inh 3.98µM, LASV entry inh 5.01µM
COc1cc2c(c(OC)c1OC)C(c1ccc3c(c1)OCO3)CC(=O)O2 (centres undefined)	none
C[C@H]1O[C@@H](O[C@H]2[C@@H](O)C[C@H](O[C@H]3[C@@H](O)C[C@H](O[C@H]4CC[C@@]5(C)[C@H](CC[C@@H]6[C@@H]5CC[C@]5(C)[C@@H](C7=CC(=O)OC7)CC[C@]65O)C4)O[C@@H]3C)O[C@@H]2C)C[C@H](O)[C@@H]1O	MARV entry inh 0.089µM, LASV entry inh inconclusive
CO[C@H]1[C@H](NC(=O)c2ccsc2)c2ccccc2C12CCN(Cc1cc(Cl)ccc1O)CC2	MARV entry inh 14µM
CCCCCCCC/C=C/CCCCCCCCOP(=O)([O-])OCC[N+](C)(C)C	none
S=C(S)N1CCNCC1	none
CC1CC(C)C(=O)[C@H](C(O)CC2CC(=O)NC(=O)C2)C1 (some centres undefined)	MARV entry inh 2.5µM, LASV entry inh 5.6µM
COc1ccc(NC(=O)c2cc(OCCCN(C)C)nn2Cc2ccccc2)cc1	MARV entry inh 8.9µM, LASV entry inh inconclusive
COc1ccc2c(c1OC)CN1CCc3cc4c(cc3C1C2)OCO4 (centres undefined)	none
CCOC(=O)N1CCN(c2nc(CN3CCCCC3CCO)nc3c(C)cccc23)CC1 (centres undefined)	MARV entry inh inconclusive
CCOC(=O)CN1C(=O)CC(C[C@@H](O)C2C[C@@H](C)C[C@H](C)C2=O)CC1=O (some centres undefined)	none
